The panel holds about 79,000 compounds, 15% with a hit somewhere; the sample as a whole holds those more often. Values without a mark were called inactive. Calls of active or inactive are those of the source. Cut-off read from the data, not from the text of the source: active = growth inhibition above about 70%; inactive = the rest.

Test [1] in a line: NCI Yeast Anticancer Drug Screen. Data for the rad50 strain (AID 155).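 Note: 0% = growth of vehicle-only cultures of the same strain.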 To be noted: S. cerevisiae rad50 strain growth inhibition; at 50.0 µM; stronger effect = higher value. Put shortly:
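Growth of the mutant yeast was measured after compound exposure and referenced to vehicle-treated cultures.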

A short description of test [2]: NCI Yeast Anticancer Drug Screen. Data for the mec2-1 strain (AID 157). To be noted: S. cerevisiae mec2-1 strain, at 50.0 µM, stronger effect = higher value. Put shortly:
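Vehicle-treated cultures served as reference for growth inhibition of compound-exposed mec2-1 yeast.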

Test [3] in a line: NCI Yeast Anticancer Drug Screen. Data for the sgs1 mgt1 strain (AID 161).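 Note: 0% = growth of cultures given vehicle only.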 As to conditions: S. cerevisiae sgs1 mgt1 strain, at 50.0 µM, stronger effect = higher value. Put shortly:
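Test agents were incubated with a DNA-repair-mutant yeast strain. Growth was then read and compared against vehicle-treated controls.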

Test [4] in a line: NCI Yeast Anticancer Drug Screen. Data for the cln2 rad14 strain (AID 165).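 Note: 0% = growth equal to vehicle treated cultures.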 As to conditions: S. cerevisiae cln2 rad14 strain, at 50.0 µM, stronger effect = higher value. In a few lines:
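Each compound was tested on cln2 rad14 yeast. Inhibition of growth was calculated against vehicle-exposed controls.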

Test [5] in a line: NCI Yeast Anticancer Drug Screen. Data for the bub3 strain (AID 167). As to conditions: S. cerevisiae bub3 mutant strain, at 50.0 µM, stronger effect = higher value. In a few lines: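 Whole-cell yeast assay. The mutant strain was incubated with compounds, and growth inhibition was determined by comparison with vehicle-treated cells.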
Test [6] is described as follows: NCI Yeast Anticancer Drug Screen. Data for the mlh1 rad18 strain (AID 175). As to conditions: S. cerevisiae mlh1 rad18 strain growth inhibition; at 50.0 µM; stronger effect = higher value. In a few lines:
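Vehicle-treated cultures served as the reference for growth inhibition in a yeast strain carrying DNA damage repair alterations exposed to each compound.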

For `COc1cc(C(=O)CC(=O)Cc2ccc3ccccc3n2)cc(OC)c1OC`, the growth inhibition in test [1] was 2.75%; in test [2], 1.3%; in test [3], 0.9%; in test [4], -15.7%; in test [5], 2.05%; in test [6] it was 38.2%.
For the molecule `O=c1c2c(no[n+]2[O-])c2ccccc2n1-c1ccccc1`, the growth inhibition is 96.7% (active) in test [1]; 66% in test [2]; 92.4% (active) in test [3]; 86% (active) in test [4]; 97.2% (active) in test [5]; 96% (active) in test [6].
In the case of `CC(=O)SC1CC2CCC1C2` (stereo unspecified), the growth inhibition in test [1] was 0.75%; in test [2], -18.2%; in test [3] it was -17.4%; in test [4], 9.95%; in test [5], -19.7%; in test [6] it was 15.7%.
Regarding `O=C(O)c1ccc(CS(=O)c2ccccc2)c([N+](=O)[O-])c1` (stereo unspecified), the growth inhibition was 8.2% in test [1]; -0.7% in test [2]; -1.45% in test [3]; 14.4% in test [4]; -4.9% in test [5]; 24.7% in test [6].
On to `CSc1nc(C)cc(N(C)c2ccccc2)n1`, for which the growth inhibition was -5.9% in test [1]; 0.25% in test [2]; 8.85% in test [3]; -8.9% in test [4]; -18.2% in test [5]; 14.6% in test [6].
`COc1ccc(C2=C/C(=C/c3cccc(OC)c3OC)C(=O)O2)cc1`: the growth inhibition was -10.6% in test [1]; 0.65% in test [2]; 11.9% in test [3]; -30.9% in test [4]; -11.2% in test [5]; -5.35% in test [6].
Take `OC(CC1CCCC(CC(O)c2ccccc2)N1CCc1ccccc1)c1ccccc1` (stereo unspecified): the growth inhibition in test [1] is 24.8%; in test [2], -1.3%; in test [3], 22.4%; in test [4], 35.4%; in test [5], 38.2%; in test [6] it was 21.2%.
Take `O=c1[nH]c(=S)[nH]n1C(=S)n1[nH]c(=S)[nH]c1=O`: the growth inhibition in test [1] is 5.35%; in test [2], -2.65%; in test [3] it was 8.7%; in test [4], -7.8%; in test [5], 13.1%; in test [6] it was 9.6%.
With `O=C1CC(NC(=O)C(F)(F)F)c2c1csc2Br` (stereo unspecified), the growth inhibition in test [1] is -20.6%; in test [2], -2.55%; in test [3] it was -9.1%; in test [4], -12.6%; in test [5], -11%; in test [6], 20.2%.
Consider `CC(=O)c1ccc(N=NN(C)C)cc1`, for which the growth inhibition in test [1] is 0.2%; in test [2] it was 1%; in test [3], -2.65%; in test [4], -18.4%; in test [5], -21.9%; in test [6], -15.6%.
`Cc1c(C(CC(=O)c2ccccc2)C(=O)O)c2ccccc2n1C` (stereo unspecified): the growth inhibition in test [1] is 2.05%; in test [2] it was -25.3%; in test [3], 23.2%; in test [4] it was -32.3%; in test [5], 52%; in test [6] it was -11.4%.
For the molecule `CN(C)c1ccc(/C=C(\C#N)c2cccc(Br)c2)cc1`, the growth inhibition in test [1] is -2.45%; in test [2], -7.3%; in test [3] it was 3.1%; in test [4], -11.3%; in test [5], 12.1%; in test [6], -0.05%.
Turning to `COc1cc(-c2cc(=O)c3c(O)c(OC)c(OC)cc3o2)ccc1O`, the growth inhibition is -34.3% in test [1]; -40.2% in test [2]; -28.5% in test [3]; -22.1% in test [4]; -36.6% in test [5]; -41.5% in test [6].
For `CCOC(=O)c1csc(N)n1`, the growth inhibition in test [1] was -24.5%; in test [2], 7.35%; in test [3], -15.1%; in test [4] it was -39.6%; in test [5], -9.7%; in test [6] it was -18.3%.
With `NC(C(=O)O)c1ccc(C(=O)O)cc1` (stereo unspecified), the growth inhibition in test [1] is 30.7%; in test [2], 15.6%; in test [3], -5.55%; in test [4] it was 18.8%; in test [5] it was -7.6%; in test [6], 20.5%.
For the molecule `Nc1ccc2ccccc2c1[N+](=O)[O-]`, the growth inhibition in test [1] was 25.9%; in test [2] it was 10.1%; in test [3] it was 37.6%; in test [4] it was 17.5%; in test [5], 14.9%; in test [6] it was 39.3%.
Take `O=C1O/C(=C2/OC(=O)c3ccccc32)c2ccccc21`: the growth inhibition in test [1] was -8.05%; in test [2], -7.95%; in test [3], -3.75%; in test [4], -44%; in test [5], 14.5%; in test [6] it was -0.65%.
Turning to `O=C(O)C1CC2CC2C1` (stereo unspecified), the growth inhibition is 2.6% in test [1]; 12% in test [2]; -2.8% in test [3]; 9.9% in test [4]; 16.1% in test [5]; 9.1% in test [6].
Take `O=[N+]([O-])c1cc(C(F)(F)F)ccc1S(=O)(=O)c1ccccc1`: the growth inhibition in test [1] was 40.4%; in test [2], 8.5%; in test [3], 8.7%; in test [4], 13.7%; in test [5] it was 14.1%; in test [6], 17.6%.
`Cc1ccc(N)cc1S(=O)(=O)O`: the growth inhibition is 29.8% in test [1]; -10.6% in test [2]; -9.45% in test [3]; -14.8% in test [4]; 3% in test [5]; 21.6% in test [6].
Take `Cc1c(C)c(C)c(CCl)c(CCl)c1C`: the growth inhibition in test [1] is 36.1%; in test [2] it was 16.9%; in test [3] it was 31.9%; in test [4], 10.4%; in test [5], 8.3%; in test [6] it was 24.6%.
